SMN2 splice enh: increases expression of the SMN2 splice variant | HEK293 SMN2-luciferase splicing reporter, luminescence, 30-36 h | Potency, µM (top dose mostly 46.1 µM), actives largely listed as activators | 210,000 tested, 2.8% active | AID 1458; further: nearly all actives have a fitted effect of over 55% in size
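HEK293 cells carry an SMN2 minigene-luciferase reporter in which exon 7 inclusion puts luciferase in frame. Cells were seeded at 2000 cells/well, attached for 10-12 hours, then exposed to compounds for 30-36 hours at 37C before ONE-Glo luminescence.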
FLuc modulator: inhibits or activates purified firefly luciferase, miR-21 counter-screen; Potency, µM (titrated, usually from 57.5 µM), hits mostly inhibitors; P08659; purified FLuc, Km substrates, luminescence inhibition; 360,000 tested, 6.9% active; AID 588342; further: nearly all actives have a fitted effect of over 55% in size
Target sequence (P08659 whole entry, looked up): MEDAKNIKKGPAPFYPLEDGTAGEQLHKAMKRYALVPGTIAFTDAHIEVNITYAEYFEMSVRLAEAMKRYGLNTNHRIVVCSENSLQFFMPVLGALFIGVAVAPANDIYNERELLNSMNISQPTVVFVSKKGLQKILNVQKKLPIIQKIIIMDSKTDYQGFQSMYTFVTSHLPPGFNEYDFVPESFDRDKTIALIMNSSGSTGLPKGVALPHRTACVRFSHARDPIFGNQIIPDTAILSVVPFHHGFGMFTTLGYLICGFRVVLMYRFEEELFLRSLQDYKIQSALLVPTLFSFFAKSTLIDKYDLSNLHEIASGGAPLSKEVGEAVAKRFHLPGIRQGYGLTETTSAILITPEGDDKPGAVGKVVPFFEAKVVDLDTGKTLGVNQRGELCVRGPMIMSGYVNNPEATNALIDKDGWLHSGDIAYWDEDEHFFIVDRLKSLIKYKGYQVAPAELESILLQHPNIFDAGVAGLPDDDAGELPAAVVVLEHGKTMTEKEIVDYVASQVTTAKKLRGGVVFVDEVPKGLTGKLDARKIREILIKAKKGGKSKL
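Purified P. pyralis luciferase, 10 nM final, with Km-level 10 uM D-luciferin and 10 uM ATP in 50 mM Tris acetate pH 7.5, 10 mM Mg acetate, 0.01% Tween-20, 0.05% BSA; 6-point qHTS titration about 60 µM downward; luminescence read.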
NPC1 promoter act: activates the NPC1 promoter. Huh7 NPC1 promoter luciferase reporter, 24 h. Potency, µM (top dose mostly 9.22 µM), most hits filed as activators. 320,000 tested, 2.4% active. AID 485313; further: nearly all actives have a fitted effect of over 60% in size
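Luciferase expression driven by the NPC1 promoter was measured in stably transfected Huh7 cells after a 24 h compound incubation, using a luciferase reagent and a luminescence read.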
ELG1 repair inh: ELG1-dependent DNA repair inhibition | HEK293T ELG1-luciferase reporter, luminescence, 16 h; DNA damage induced by 5-fluorouridine | Potency, µM (top dose mostly 46.1 µM), usual class: inhibitors | 330,000 tested, 2.3% active | AID 504467; further: nearly all actives have a fitted effect of over 55% in size
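HEK293T cells expressing luciferase-tagged ELG1 (2,000/well) received 5-Fluorouridine plus compound or DMSO for 16 hr at 37 °C. Luciferase was read by ONE-Glo luminescence after 30 min at room temperature.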
Rab9 promoter act: activates the Rab9 promoter. Huh7 Rab9 promoter-luciferase reporter, luminescence, 24 h. Potency, µM (highest dose often 9.22 µM), actives largely listed as activators. 320,000 tested, 2.8% active; further: nearly all actives have a fitted effect of over 60% in size
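Cells were plated at 1500 per well in reduced-serum medium with 10% FBS and left 2 h. Compound in DMSO was then added for 24 h at 37 °C. Reporter signal was read by luminescence after 10 min with luciferase detection reagent.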
ELG1 genotoxic: inducers of genotoxicity in HEK293T ELG1-luciferase cells | Potency, µM (titrated, usually from 46 µM), hits mostly activators | 330,000 tested, 1.3% active | HEK293T ELG1-luciferase reporter, luminescence, 16 h; further: nearly all actives have a fitted effect of over 60% in size
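After overnight (16 hr) compound treatment at 37 °C, ELG1-luciferase HEK293T cells were lysed with ONE-Glo; luminescence quantified 30 min later at room temperature.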
Hits are given with their value; 0 = inactive; ? = inconclusive; - = not tested or not shown; [ ] = another dose, or the depositor's remark. Compounds with a hit are over-represented: about 9.2% of the library has one in this group of screens. The call rests on the fitted dose curve; in most records, active means well fitted curve in the direction sought with a large enough effect; inconclusive means small, poorly fitted or top-dose-only effect, or another doubt; inactive means no such curve, though single readings can be large; an effect the other way counts as inactive or inconclusive.

SMILES	SMN2 splice enh	FLuc modulator	NPC1 promoter act	ELG1 repair inh	Rab9 promoter act	ELG1 genotoxic
CCC(O)(CC)C(=O)NN(C(=O)CCl)c1ccccc1	0	0	0	?	0	0
COc1ccccc1/C=C/c1nc(C#N)c(N(C)C)o1	10µM	7.6µM	?	?	?	21µM
COc1ccc(CC(=O)Nc2cc(-c3cn4cccnc4n3)ccc2C)cc1OC	-	0	-	-	-	-
CC(C)(C)c1ccc(-n2ncc3c2CCCC3NC(=O)c2cnccn2)cc1 (stereo unspecified)	-	24µM	0	?	0	?
O=C(N/N=C/c1cccs1)c1ccccn1	25.1µM	10.7µM	3.55µM	?	2.51µM	?
NC(=O)CSc1nnc(-c2ccc3c(c2)OCO3)o1	12.6µM	15.1µM	2.82µM	?	2.51µM	?
CC(=O)Nc1cccc(/C(C)=N/Nc2nc3ccccc3s2)c1	11µM	11µM	0	?	?	?
Cc1cc(/C=N/NC(=O)c2nn(C)cc2Cl)c(C)n1-c1cccc(Br)c1	0	24µM	0	?	0	0
COc1ccc(CNS(=O)(=O)c2ccc3c(c2)NC(=O)CS3)cc1	-	0	0	0	0	0
Clc1ccccc1Cc1cn2cc(-c3ccccc3)nc2s1	2.51µM	0.169µM	-	-	-	-
Cc1ccc(S(=O)(=O)N2CCCCC2)cc1NC(=O)COC(=O)c1cccn1C	-	-	-	?	-	0
COc1ccccc1C(=O)O/N=C(\N)c1ccc(Cl)cc1	?	21µM	?	?	0	?
COc1ccc(N2C(=O)CSC23C(=O)N(Cc2ccc(C)cc2)c2ccccc23)cc1Cl (stereo unspecified)	-	0	-	-	-	-
CCOC(=O)C1=C(C)NC(=S)NC1c1ccc(OC(=O)c2ccco2)cc1 (stereo unspecified)	0	0	0	0	0	0
COC(=O)c1sc(NC(=O)c2cc3c(s2)CCCC3)nc1C	4.47µM	2.39µM	0	?	0[1.84 µM]	1.16µM
CCCn1c(C)cc(C(=O)COC(=O)c2nccnc2N)c1C	10µM	3.38µM	1.12µM	?	0.447µM	?
O=C(Nc1ccc(F)cc1)N1CCc2ccccc2C1	-	24µM	4µM	?	?	?
CCc1n[n+](CC(=O)c2ccccc2)c(N)s1	4µM	2.4µM	0.32µM	?	0.5µM	?
CCOC(=O)Cc1csc(NC(=S)NC(=O)c2ccccc2Br)n1	-	21.3µM	0	?	0	0
CCc1ccc(NC(=O)Nc2ccon2)cc1	-	7.6µM	2.2µM	?	2.5µM	?
O=C(CCN1C(=O)/C(=C/c2ccccc2)SC1=S)Nc1cccnc1	-	0	0	0	0	0
O=C(Nc1ccc(Cl)cn1)c1cccc(F)c1	16µM	11µM	?	?	?	?
Cc1c(C(=O)O)cccc1-c1ccc(/C=N/n2cnnc2)o1	-	0	0	0	0	0
COCC(=O)N[C@@H]1c2ccccc2CC[C@@H]1OCc1ccccc1	-	-	-	0	-	0
CCOC(=O)/C=C/CCC/C=C/C(=O)c1ccccc1	0	-	-	-	-	-
SMILES	SMN2 splice enh	FLuc modulator	NPC1 promoter act	ELG1 repair inh	Rab9 promoter act	ELG1 genotoxic
O=C(O)c1ccc(NC(=O)c2cccc(NC(=O)c3cccs3)c2)cc1	-	?	0	0	0	0
COc1ccc(N(C(=O)c2csnn2)C(C(=O)NC2CCCC2)c2cccs2)cc1 (stereo unspecified)	-	0	0	0	0	0
COc1ccc(CN(C(=O)c2ccco2)c2ccc(Br)cc2)cc1OC	0	0	0	?	0	0
Cc1cccc(-n2nnnc2SCC(=O)c2cc(C)n(Cc3ccco3)c2C)c1	0	0	0	0	0	0
N#Cc1cc2c(nc1SC1CC(=O)N(c3ccccc3)C1=O)CCC2 (stereo unspecified)	0	10.7µM	0	?	0	0
CC(C)(C)c1csc(N/N=C/c2cccnc2)n1	?	12µM	?	?	3.16µM	?
CCC(NC(=O)c1cc(COc2cncc(Cl)c2)on1)c1ccncc1 (stereo unspecified)	-	0	0	0	0	0
Cc1csc(SCC(=O)Nc2nc(-c3ccccc3)cs2)n1	0	0	0	?	0	?
COc1cccc(C(=O)Nc2cc3c(cc2Cl)OCCCO3)c1	10µM	3µM	3.2µM	?	1.8µM	?
CN1CCc2c(n(CC(O)CN3C(=O)c4ccccc4S3(=O)=O)c3ccccc23)C1=O (stereo unspecified)	0	0	0	15µM	0	0
CC(C)CC(NC(=O)C1CCC(C)CC1)C(=O)Nc1ccccc1F (stereo unspecified)	-	0	0	0	0	0
O=C(c1cc(COc2ccc3ncccc3c2)on1)N1CCCCCC1	0	?	0	?	0	0
CC(C)C(C)NC(=O)COc1ccc(Sc2ccc(OCC(=O)NC(C)C(C)C)cc2)cc1 (stereo unspecified)	0	0	0	8.2µM	0	0
O=C(Nc1ccc2c(c1)OCO2)Nc1ccccn1	-	12µM	2.8µM	?	0.89µM	?
COc1cc(CNc2ncnc3c2[nH]c2ccc(C)cc23)cc(OC)c1	-	26.9µM	0	20.6µM	0	0
Cn1c(/C(C#N)=C/c2ccc(C(F)(F)F)cc2)nc2ccccc21	0	6.7µM	-	-	-	-
O=C(c1ccc2nc(N3CCOCC3)sc2c1)N1CCN(C(=O)c2ccco2)CC1	0	0	0	0	0	0
O=C(COC(=O)CNS(=O)(=O)c1ccc(Br)cc1Cl)Nc1ccc(N2CCOCC2)cc1	-	0	0	0	0	0
CCC1CCCCN1C(=O)/C=C/c1ccc2c(c1)OCO2 (stereo unspecified)	-	?	0	0	0	0
Cn1c(/C(C#N)=C/c2ccc(O)cc2)nc2ccccc21	-	12µM	?	?	?	?
COc1ccc(C(=O)Nc2nccs2)cc1[N+](=O)[O-]	0	0	0	?	0	0
O=C(Nc1ccc(N2CCN(C(=O)c3cccs3)CC2)c(Cl)c1)c1cccnc1	0	0	0	6.5µM	0	0
COc1ccc(/C=C/c2nc3ccccc3n2Cc2ccc(OC)c(OC)c2)cc1	-	0.43µM	1.6µM	?	0.79µM	2.1µM
O=C(CCc1ccc(S(=O)(=O)N2CCOCC2)cc1)Nc1nc(COc2ccccc2)cs1	0	?	0	20.6µM	0	0
Nc1ccc2oc(-c3ccc4nc[nH]c4c3)nc2c1	13µM	1.9µM	?	?	?	?
CCOc1ncccc1C(=O)OCC(=O)c1ccccc1	0	?	0	0	0	0
Cc1ccc(C(=O)COC(=O)c2cnccn2)cc1	0	6.7µM	0	0	0	0
Cc1ccc(-c2nsc(NC(=O)c3oc4cc(C)c(Cl)cc4c3C)n2)cc1	0	0	-	-	-	-

Source: PubChem
